# Results published in PubChem BioAssay AID1159580 (chemical genetic matrix, 2015).
# Screen size: about 5,500 compounds; about 2,000 (36%) were called active. Inconclusive results (about 18%) are left out. The list shows a part of the results. A number with no mark means an inactive call. Rule as the data show it: active = normalized growth mostly below about 0.91 (no sharp cut-off); inconclusive = no clear call, values can overlap the other calls; inactive = mostly above about 0.92.
# Test: chemical genetic growth profiling, strain panel (AID 1159580);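 also: tested at 20 µM; growth read once vehicle control cultures reached saturation at 30 °C; 1 = growth at the plate median or of vehicle wells; lower values mean less growth of the strain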
# Settings: S. cerevisiae deletion strains, growth OD
# [1] = locus YDL101C, strain DUN1, active compounds read low
# [2] = locus YHR030C, strain SLT2, active compounds read low
compound,measurement,setting,value
Cc1nn(C)c(C(=O)Sc2ccc(OC(F)(F)F)cc2)c1[N+](=O)[O-],normalized growth,"locus YAR019C, strain CDC15, active compounds read low",0.977
same,normalized growth,"locus YBL105C, strain PKC1, active compounds read low",0.974
same,normalized growth,"locus YBR135W, strain CKS1, active compounds read low",0.969
same,normalized growth,"locus YBR136W, strain MEC1, active compounds read low",0.984
same,normalized growth,"locus YBR160W, strain CDC28, active compounds read low",0.977
same,normalized growth,"locus YDL017W, strain CDC7, active compounds read low",0.977
same,normalized growth,"locus YDL028C, strain MPS1, active compounds read low",0.985
same,normalized growth,[1],0.978
same,normalized growth,"locus YDL108W, strain KIN28, active compounds read low",0.98
same,normalized growth,"locus YDL132W, strain cdc53, active compounds read low",0.952
same,normalized growth,"locus YDL214C, strain PRR2, active compounds read low",0.946
same,normalized growth,"locus YDR052C, strain DBF4, active compounds read low",0.983
same,normalized growth,"locus YDR054C, strain cdc34, active compounds read low",0.952
same,normalized growth,"locus YDR226W, strain ADK1, active compounds read low",0.982
same,normalized growth,"locus YDR477W, strain SNF1, active compounds read low",0.993
same,normalized growth,"locus YER123W, strain YCK3, active compounds read low",0.895
same,normalized growth,"locus YER133W, strain GLC7, active compounds read low",1
same,normalized growth,"locus YFL009W, strain cdc4, active compounds read low",0.965
same,normalized growth,"locus YFL029C, strain CAK1, active compounds read low",0.978
same,normalized growth,"locus YFR003C, strain YPI1, active compounds read low",0.978
same,normalized growth,"locus YFR019W, strain FAB1, active compounds read low",0.972
same,normalized growth,"locus YFR028C, strain CDC14, active compounds read low",0.987
same,normalized growth,"locus YGR040W, strain KSS1, active compounds read low",1.03
same,normalized growth,"locus YGR052W, strain FMP48, active compounds read low",0.988
same,normalized growth,"locus YGR092W, strain DBF2, active compounds read low",0.939
same,normalized growth,[2],1.25 [resistant] (active)
same,normalized growth,"locus YHR079C, strain IRE1, active compounds read low",0.977
same,normalized growth,"locus YHR082C, strain KSP1, active compounds read low",0.947
same,normalized growth,"locus YHR205W, strain SCH9, active compounds read low",0.611
same,normalized growth,"locus YIL147C, strain SLN1, active compounds read low",0.985
same,normalized growth,"locus YJL095W, strain BCK1, active compounds read low",0.947
same,normalized growth,"locus YJL128C, strain PBS2, active compounds read low",0.87
same,normalized growth,"locus YJL157C, strain FAR1, active compounds read low",0.978
same,normalized growth,"locus YJR016C, strain ILV3, active compounds read low",0.977
same,normalized growth,"locus YJR066W, strain TOR1 (second series), active compounds read low",1.02
same,normalized growth,"locus YJR066W, strain TOR1, active compounds read low",0.936
same,normalized growth,"locus YKL048C, strain ELM1, active compounds read low",0.989
same,normalized growth,"locus YKL067W, strain YNK1, active compounds read low",0.96
same,normalized growth,"locus YKL101W, strain HSL1, active compounds read low",0.985
same,normalized growth,"locus YKL193C, strain SDS22, active compounds read low",0.975
same,normalized growth,"locus YKL203C, strain TOR2, active compounds read low",1.13
same,normalized growth,"locus YLR113W, strain HOG1, active compounds read low",0.834 (active)
same,normalized growth,"locus YLR133W, strain CKI1, active compounds read low",0.949
same,normalized growth,"locus YLR403W, strain SFP1, active compounds read low",0.99
same,normalized growth,"locus YML070W, strain DAK1, active compounds read low",0.959
same,normalized growth,"locus YMR001C, strain CDC5, active compounds read low",0.979
same,normalized growth,"locus YMR205C, strain PFK2 (second series), active compounds read low",0.965
same,normalized growth,"locus YMR277W, strain FCP1, active compounds read low",0.968
same,normalized growth,"locus YNL006W, strain LST8, active compounds read low",0.974
same,normalized growth,"locus YNL020C, strain ARK1, active compounds read low",0.95
same,normalized growth,"locus YNL161W, strain CBK1, active compounds read low",0.98
same,normalized growth,"locus YNL183C, strain NPR1, active compounds read low",1.04
same,normalized growth,"locus YNL207W, strain RIO2, active compounds read low",0.989
same,normalized growth,"locus YNL222W, strain SSU72, active compounds read low",0.976
same,normalized growth,"locus YNL307C, strain MCK1 (second series), active compounds read low",0.918
same,normalized growth,"locus YOL078W, strain AVO1, active compounds read low",0.972
same,normalized growth,"locus YOL136C, strain PFK27, active compounds read low",0.935
same,normalized growth,"locus YOR061W, strain CKA2, active compounds read low",0.95
same,normalized growth,"locus YOR119C, strain RIO1, active compounds read low",1.11
same,normalized growth,"locus YOR231W, strain MKK1, active compounds read low",0.884
same,normalized growth,"locus YOR329C, strain SCD5, active compounds read low",0.982
same,normalized growth,"locus YPL031C, strain PHO85, active compounds read low",1.01
same,normalized growth,"locus YPL153C, strain RAD53, active compounds read low",1.03
same,normalized growth,"locus YPL204W, strain HRR25, active compounds read low",1.06
same,normalized growth,"locus YPL209C, strain IPL1, active compounds read low",0.981
same,normalized growth,"locus YPL256C, strain CLN2, active compounds read low",0.952
same,normalized growth,"locus YPR025C, strain CCL1, active compounds read low",0.981
same,normalized growth,"locus YPR106W, strain ISR1, active compounds read low",0.959
same,normalized growth,"locus YPR111W, strain DBF20, active compounds read low",0.932
same,normalized growth,"strain NNK1, active compounds read low",0.955
same,normalized growth,"strain TSCII, active compounds read low",0.982
Cc1nn(C)c(C)c1[N+](=O)[O-],normalized growth,"locus YAL013W, strain DEP1, active compounds read low",0.996
same,normalized growth,"locus YBR229C, strain ROT2, active compounds read low",1.03
same,normalized growth,[1],0.992
same,normalized growth,"locus YDL134C, strain PPH21, active compounds read low",1
same,normalized growth,"locus YDR150W, strain NUM1, active compounds read low",0.939
same,normalized growth,"locus YEL061C, strain CIN8, active compounds read low",1
same,normalized growth,"locus YGR078C, strain PAC10, active compounds read low",0.999
same,normalized growth,"locus YGR229C, strain SMI1, active compounds read low",1.01
same,normalized growth,[2],1.01
same,normalized growth,"locus YHR087W, strain rtc3, active compounds read low",1.02
same,normalized growth,"locus YJR043C, strain POL32, active compounds read low",0.997
same,normalized growth,"locus YJR075W, strain HOC1, active compounds read low",0.988
same,normalized growth,"locus YKL190W, strain CNB1, active compounds read low",1
same,normalized growth,"locus YLR039C, strain RIC1, active compounds read low",0.998
same,normalized growth,"locus YLR058C, strain SHM2 (second series), active compounds read low",1.01
same,normalized growth,"locus YLR085C, strain ARP6, active compounds read low",1.02
same,normalized growth,"locus YLR262C, strain YPT6, active compounds read low",0.993
same,normalized growth,"locus YML094W, strain GIM5, active compounds read low",0.994
same,normalized growth,"locus YMR219W, strain ESC1, active compounds read low",1.02
same,normalized growth,"locus YMR307W, strain GAS1, active compounds read low",0.994
same,normalized growth,"locus YNL128W, strain TEP1, active compounds read low",1.01
same,normalized growth,"locus YNL153C, strain GIM3, active compounds read low",1
same,normalized growth,"locus YNL298W, strain CLA4 (second series), active compounds read low",1.01
same,normalized growth,"locus YNL322C, strain KRE1, active compounds read low",0.996
same,normalized growth,"locus YNR030W, strain Alg12, active compounds read low",1.02
same,normalized growth,"locus YOL006C, strain TOP1, active compounds read low",1.05
same,normalized growth,"locus YPL055C, strain LGE1, active compounds read low",0.867
same,normalized growth,"locus YPL241C, strain CIN2, active compounds read low",1
same,normalized growth,"locus YPR135W, strain CTF4, active compounds read low",1.03
